Structures are written as SMILES. Active and inactive are the calls of the source. Rule for the calls: active = hit-call score of the fitted dose curve at least 0.9, where 1 is the maximum; inactive = score below 0.9.

Assay [1] can be described thus: ATG_GLI_CIS: Attagene CIS-FACTORIAL HepG2 Assay for human Zinc Finger Protein GLI1 (AID 2282945). The conditions noted are these: HepG2, Attagene cis-factorial reporter mRNA, GLI element; actives raise or lower the signal. The essentials:
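Transiently transfected HepG2 cells report endogenous transcription factor activity via cis-element-driven reporter units. After 24 h compound exposure, reporter mRNA was measured by RT-PCR with capillary electrophoresis; bidirectional fitting against DMSO baseline.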

Assay [2] can be described thus: ATG_GRE_CIS: Attagene CIS-FACTORIAL HepG2 Assay for human Glucocorticoid Response Elements (GRE) (AID 2282947). To be noted: HepG2 GRE cis-reporter, Attagene multiplex mRNA; actives raise or lower the signal. The essentials: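 Read-out: fluorescent reporter-transcript fragments separated by capillary electrophoresis after RT-PCR. Transiently transfected HepG2 cells carrying cis-element-driven reporter units were dosed for 24 h; gain or loss of signal fitted against DMSO control.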

Assay [3] can be described thus: ATG_M_32_CIS: Attagene CIS-FACTORIAL HepG2 Assay for M32 Transcription Factor (Internal Marker) (AID 2282949).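 Note: background control marker of the multiplexed CIS panel rather than a real target.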 To be noted: HepG2 Attagene cis-factorial M32 reporter, mRNA; actives raise or lower the signal. The essentials:
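Transient MRTU transfection of HepG2; 24 h compound treatment; TriZol RNA, oligo(dT) RT, reporter PCR, 6-FAM primer extension, HpaI cut, CE. Gain/loss of signal vs DMSO.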

Assay [4] has as its target Hypoxia-inducible factor 1-alpha (Homo sapiens) (UniProt Q16665). In words: ATG_HIF1a_CIS: Attagene CIS-FACTORIAL HepG2 Assay for human Hypoxia Inducible Factor 1 (HIF1A) (AID 2282951). To be noted: HepG2 Attagene cis-factorial HIF1a reporter transcription; actives raise or lower the signal. The essentials:
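Dosed 24 h, transfected HepG2 cells yielded total RNA whose reporter transcripts were RT-PCR-amplified and sized by capillary electrophoresis using fluorescent labelling; DMSO defined baseline, with gain and loss of signal both fitted.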

Assay [5] deals with Hepatocyte nuclear factor 6 (Homo sapiens) (UniProt Q9UBC0). Description: ATG_HNF6_CIS: Attagene CIS-FACTORIAL HepG2 Assay for human Hepatocyte Nuclear Factor 6 (HNF6) (AID 2282952). The conditions noted are these: HepG2 Attagene cis-factorial HNF6 reporter transcription; actives raise or lower the signal. The essentials: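 Endogenous factor activity read in transiently transfected HepG2 via promoter-regulated reporter transcripts. RNA harvested 24 h post-dosing, reverse-transcribed, PCR-amplified, FAM-labelled, HpaI-digested and resolved by capillary electrophoresis; fitted in both directions against DMSO.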
Sequence of Hepatocyte nuclear factor 6 (Homo sapiens) (Q9UBC0 whole entry, looked up): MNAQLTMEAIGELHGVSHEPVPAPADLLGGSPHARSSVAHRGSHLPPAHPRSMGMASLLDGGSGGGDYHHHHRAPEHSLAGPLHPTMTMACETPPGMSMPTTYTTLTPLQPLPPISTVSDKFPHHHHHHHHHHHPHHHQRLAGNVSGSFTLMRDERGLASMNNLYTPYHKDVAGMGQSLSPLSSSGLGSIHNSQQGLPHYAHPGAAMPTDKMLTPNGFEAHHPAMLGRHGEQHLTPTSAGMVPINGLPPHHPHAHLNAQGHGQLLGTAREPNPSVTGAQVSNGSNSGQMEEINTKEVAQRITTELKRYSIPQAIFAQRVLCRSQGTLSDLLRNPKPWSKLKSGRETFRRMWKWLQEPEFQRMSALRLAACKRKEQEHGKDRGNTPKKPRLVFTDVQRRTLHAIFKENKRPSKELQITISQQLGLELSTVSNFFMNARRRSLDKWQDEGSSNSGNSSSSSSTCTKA

The target of assay [6] is Heat shock factor protein 1 (Homo sapiens) (UniProt Q00613). In words: ATG_HSE_CIS: Attagene CIS-FACTORIAL HepG2 Assay for human Heat Shock Transcription Factor 1 (HSE) (AID 2282953). The conditions noted are these: HepG2 HSE cis-reporter, Attagene RNA transcription; actives raise or lower the signal. The essentials:
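Reporter mRNA induction in HepG2 is measured 24 h after dosing, using transiently transfected multiplexed cis-regulated reporter units. Signal comes from capillary electrophoresis of labelled RT-PCR products, with DMSO as negative control.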

Assay [7] can be described thus: ATG_MRE_CIS: Attagene CIS-FACTORIAL HepG2 Assay for human Metal Responsive Element (MRE) (AID 2282954). The conditions noted are these: HepG2 MRE cis-reporter transcription, Attagene multiplex; actives raise or lower the signal. The method in brief: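 RT-PCR/capillary electrophoresis readout of reporter mRNA, 24 h post-dosing, in HepG2 cells transfected with multiplexed cis-regulated reporter constructs. Gain or loss of signal fitted bidirectionally against DMSO baseline.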

The nature of assay [8]: ATG_M_06_CIS: Attagene CIS-FACTORIAL HepG2 Assay for M06 Transcription Factor (Internal Marker) (AID 2282950). To be noted: HepG2 Attagene CIS-FACTORIAL M06 internal marker reporter; actives raise or lower the signal. The method in brief: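 Measured 24 h post-dosing in transiently transfected HepG2 cells, this internal-marker endpoint reports reporter mRNA via RT-PCR with fluorescent primer extension and capillary electrophoresis. DMSO served as negative control and baseline for bidirectional fitting.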

Assay [9] addresses Bile acid receptor (Homo sapiens) (UniProt Q96RI1). Description: ATG_IR1_CIS: Attagene CIS-FACTORIAL HepG2 Assay for human Nuclear Receptor Subfamily 1 Group H Member 4 (NR1H4), IR1 submotif (AID 2282946). The conditions noted are these: IR1 reporter transcription, actives raise or lower the signal. The essentials: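 Fluorescence of capillary-separated, HpaI-digested RT-PCR reporter products gave IR1-element mRNA induction in HepG2 cells 24 h after dosing. Endogenous transcription factors drove the cis-regulated reporters; activity was fitted bidirectionally against DMSO.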

A short description of assay [10]: ATG_ISRE_CIS: Attagene CIS-FACTORIAL HepG2 Assay for human Interferon Regulatory Factor 1 (IRF1) binding to an Interferon-Stimulated Response Element (ISRE) (AID 2282948). To be noted: HepG2 ISRE cis-reporter (Attagene), mRNA transcription readout; actives raise or lower the signal. The essentials: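 Uses HepG2 liver cells transfected with cis-regulated reporters and measures mRNA 24 h post-dosing through RT-PCR, primer-extension labelling and capillary electrophoresis, with DMSO as negative control.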

Sequence of Hypoxia-inducible factor 1-alpha (Homo sapiens) (Q16665 whole entry, looked up): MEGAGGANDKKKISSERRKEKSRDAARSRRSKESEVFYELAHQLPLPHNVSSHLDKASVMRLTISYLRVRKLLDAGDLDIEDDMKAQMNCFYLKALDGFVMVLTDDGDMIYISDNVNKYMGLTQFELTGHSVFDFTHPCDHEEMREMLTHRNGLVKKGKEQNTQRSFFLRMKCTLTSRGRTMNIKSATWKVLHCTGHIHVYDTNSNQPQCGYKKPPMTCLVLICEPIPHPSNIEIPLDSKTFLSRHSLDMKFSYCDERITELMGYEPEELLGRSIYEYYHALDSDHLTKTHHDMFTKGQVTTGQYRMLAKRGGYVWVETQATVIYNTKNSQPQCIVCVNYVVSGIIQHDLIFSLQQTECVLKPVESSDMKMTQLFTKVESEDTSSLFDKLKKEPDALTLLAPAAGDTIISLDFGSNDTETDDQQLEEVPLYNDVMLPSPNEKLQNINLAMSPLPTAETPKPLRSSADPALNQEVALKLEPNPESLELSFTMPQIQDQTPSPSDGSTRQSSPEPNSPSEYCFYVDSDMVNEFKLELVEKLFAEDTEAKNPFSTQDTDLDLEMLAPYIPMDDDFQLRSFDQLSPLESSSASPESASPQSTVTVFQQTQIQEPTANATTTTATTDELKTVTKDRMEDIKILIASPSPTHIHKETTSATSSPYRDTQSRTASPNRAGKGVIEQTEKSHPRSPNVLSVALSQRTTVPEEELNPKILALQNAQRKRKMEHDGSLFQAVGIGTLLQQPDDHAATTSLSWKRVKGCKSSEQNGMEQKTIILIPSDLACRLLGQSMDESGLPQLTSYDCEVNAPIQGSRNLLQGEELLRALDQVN
Sequence of Heat shock factor protein 1 (Homo sapiens) (Q00613 whole entry, looked up): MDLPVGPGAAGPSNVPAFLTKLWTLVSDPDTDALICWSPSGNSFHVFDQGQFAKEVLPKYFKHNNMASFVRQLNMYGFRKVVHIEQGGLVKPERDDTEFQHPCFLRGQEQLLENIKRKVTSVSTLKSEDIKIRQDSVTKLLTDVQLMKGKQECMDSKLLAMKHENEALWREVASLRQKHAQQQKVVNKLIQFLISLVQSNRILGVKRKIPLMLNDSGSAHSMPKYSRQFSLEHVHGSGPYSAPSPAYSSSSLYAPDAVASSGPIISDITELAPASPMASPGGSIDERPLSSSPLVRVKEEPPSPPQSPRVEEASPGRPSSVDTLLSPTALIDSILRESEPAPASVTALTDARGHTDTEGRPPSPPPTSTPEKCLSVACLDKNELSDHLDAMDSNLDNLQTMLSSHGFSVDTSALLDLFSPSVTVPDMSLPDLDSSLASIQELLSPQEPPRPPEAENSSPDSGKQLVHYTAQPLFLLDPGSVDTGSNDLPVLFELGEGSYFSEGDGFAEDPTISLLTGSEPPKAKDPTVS
Sequence of Bile acid receptor (Homo sapiens) (Q96RI1 whole entry, looked up): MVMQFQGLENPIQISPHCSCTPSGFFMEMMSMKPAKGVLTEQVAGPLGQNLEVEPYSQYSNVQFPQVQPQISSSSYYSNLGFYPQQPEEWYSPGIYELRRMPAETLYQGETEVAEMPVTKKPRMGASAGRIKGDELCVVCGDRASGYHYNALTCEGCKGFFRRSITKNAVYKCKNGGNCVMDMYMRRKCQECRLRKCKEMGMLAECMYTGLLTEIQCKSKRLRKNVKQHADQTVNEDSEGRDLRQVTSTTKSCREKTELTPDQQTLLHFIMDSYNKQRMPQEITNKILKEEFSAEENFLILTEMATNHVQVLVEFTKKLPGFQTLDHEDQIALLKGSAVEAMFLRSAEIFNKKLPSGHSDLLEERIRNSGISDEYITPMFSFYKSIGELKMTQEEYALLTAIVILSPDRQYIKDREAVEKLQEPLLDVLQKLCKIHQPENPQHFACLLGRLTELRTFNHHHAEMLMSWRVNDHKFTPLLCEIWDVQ

On to `Cc1c[nH]c(=O)[nH]c1=O`, for which the call in assay [1], in assay [2], in assay [3], in assay [4], in assay [5] and in [6] was inactive. Further, the result in [7] was inactive.
With `O=C(Cl)c1ccc(C(=O)Cl)cc1`, the outcome in assay [1], in [2], in assay [3], in [8], in assay [4] and in assay [5] was inactive. Moreover, the molecule was classed as inactive in assay [6] and in assay [7].
With `CCCCCCCCCC[N+](C)(CCCCCCCCCC)CCC[Si](OC)(OC)OC`, the result in assay [1], in assay [8], in assay [4], in assay [6] and in assay [7] was inactive. Further, the AC50 was 18.4 µM (active) in [2], 20.2 µM (active) in [3] and 11 µM (active) in assay [5].
Turning to `CC=CC(=O)OCC(C)C`, the call in assay [9], in [2], in assay [10], in assay [3], in assay [8] and in assay [4] was inactive. For the same molecule, the result in assay [5] and in [6] was inactive.
With `Nc1ccc(C(=O)OCCCOC(=O)c2ccc(N)cc2)cc1`, the molecule was called inactive in assay [1], in assay [2], in assay [10], in [3], in assay [4] and in assay [5]. The outcome in assay [6] and in assay [7] was inactive.
Consider `CO[Si](C)(C)OC`, for which the result in assay [1], in [2], in assay [10], in [3], in assay [4] and in assay [5] was inactive. Besides, the molecule was called inactive in assay [6] and in assay [7].
As for `CC1=CC=C(C(C)C)CC1`, the call in [1], in [10], in [3], in [8], in assay [4] and in [5] was inactive. Further, the outcome in [6] and in [7] was inactive.
For the molecule `CCCCCCCCCCCC(=O)OCC`, the call in assay [1], in assay [2], in assay [10], in assay [3], in assay [4] and in [5] was inactive. Further, the molecule was classed as inactive in [6] and in assay [7].
As to `CCCCCCO`, the outcome in assay [1], in [2], in [3], in assay [8], in assay [4] and in assay [5] was inactive. Besides, the call in assay [6] and in assay [7] was inactive.
In the case of `CC1(C)CC(O)CC(C)(C)N1[O]`, the molecule was called inactive in assay [1], in assay [10], in assay [3], in [8], in assay [4] and in assay [5]. Moreover, the outcome in assay [6] and in assay [7] was inactive.
Regarding `CCC(C)N` (stereo not drawn), the call in assay [1], in assay [2], in [3], in assay [8], in assay [4] and in assay [5] was inactive. For the same molecule, the molecule was classed as inactive in assay [6] and in assay [7].
For the molecule `CC(C)CCOCc1ccccc1`, the molecule was called inactive in [1], in [2], in assay [10], in assay [3], in assay [4] and in [5]. Moreover, the call in assay [6] and in assay [7] was inactive.
Take `O=C(Oc1ccccc1)c1ccccc1C(=O)Oc1ccccc1`: the outcome in [1], in assay [2], in assay [10], in assay [3], in [4] and in assay [5] was inactive. Besides, the outcome in [6] and in assay [7] was inactive.
On to `CCCCc1ccc(Cl)cc1`, for which the molecule was classed as inactive in assay [1], in [3], in assay [8], in [4], in assay [5] and in assay [6]. For the same molecule, the call in assay [7] was inactive.
Consider `Cc1c(O)cccc1O`, for which the outcome in assay [1], in assay [3], in [4], in assay [5], in [6] and in assay [7] was inactive.
For the molecule `O=C(O)CCC(=O)O`, the molecule was called inactive in assay [9], in [3], in [8], in assay [4], in assay [5] and in assay [6]. Also, the outcome in assay [7] was inactive.
In the case of `COc1ccc(C(=O)c2ccccc2)c(O)c1`, the values for the AC50 in assay [9] and in assay [7] were 151 µM (active) and 130 µM (active), respectively. Moreover, the molecule was classed as inactive in [2], in assay [3], in assay [8], in assay [4], in assay [5] and in assay [6].
Consider `CCCSSCCC`, for which the result in assay [2], in assay [10], in assay [3], in assay [8], in assay [4] and in assay [5] was inactive. In addition, the molecule was classed as inactive in assay [6] and in assay [7].
In the case of `C=C(C)[C@@H]1CC=C(C)CC1`, the result in assay [10], in [3], in assay [8], in assay [4], in assay [5] and in assay [6] was inactive. The result in assay [7] was inactive.
Turning to `O=C(OCc1ccccc1)c1ccc(O)cc1`, the result in [9], in assay [2], in [3], in assay [8] and in assay [5] was inactive. Moreover, the AC50 in assay [10] is 187 µM (active); in [4], 113 µM (active); in [6], 168 µM (active); in assay [7], 125 µM (active).
In the case of `C=Cc1cccc(C)c1`, the result in assay [2], in assay [10], in assay [3], in assay [8], in assay [4] and in [5] was inactive. For the same molecule, the call in assay [6] and in assay [7] was inactive.
In the case of `CC(C)(c1ccccc1)c1ccc(Nc2ccc(C(C)(C)c3ccccc3)cc2)cc1`, the call in assay [2], in [10], in assay [3], in [4], in [5] and in [6] was inactive. In assay [7], the molecule was classed as inactive.
On to `CC(=O)OCC=C(C)C`, for which the result in assay [2], in assay [10], in assay [3], in assay [8], in [4] and in assay [5] was inactive. The molecule was called inactive in [6] and in assay [7].
Turning to `COC(=O)c1ccccc1C`, the molecule was classed as inactive in assay [9], in assay [2], in assay [10], in assay [3], in assay [8] and in assay [4]. For the same molecule, the molecule was classed as inactive in [5], in assay [6] and in assay [7].
As to `CC(C)=CCCC(C)=CC#N`, the molecule was called inactive in assay [9], in assay [2], in [10], in [3], in assay [8] and in [4]. The result in [5], in assay [6] and in [7] was inactive.
As for `COC(=O)CC(C)CCC=C(C)C` (stereo not drawn), the outcome in [9], in assay [2], in [10], in [3], in [8] and in [4] was inactive. Besides, the call in [5], in [6] and in assay [7] was inactive.
On to `C=C1C[C@H]2[C@@H]3C=C(C)C4=CC(=O)CC[C@]4(C)[C@H]3CC[C@]2(C)[C@@]1(OC(C)=O)C(C)=O`, for which the results for the AC50 in [2], in [6] and in assay [7] were 0.057 µM (active), 96.4 µM (active) and 74.1 µM (active), respectively. Further, the molecule was called inactive in assay [10], in assay [3], in assay [4] and in assay [5].
For `N=C1C=CC(=C(c2ccc(N)cc2)c2ccc(N)cc2)C=C1`, the AC50 in [2] was 23.9 µM (active); in [10], 33.4 µM (active); in [6], 42.5 µM (active); in assay [7] it was 48.2 µM (active). The molecule was classed as inactive in assay [3], in [8] and in [5].
With `Oc1ccccc1Cc1ccccc1O`, the call in [2], in assay [3], in [8], in assay [5] and in [6] was inactive. Moreover, the AC50 in assay [4] was 134 µM (active); in assay [7] it was 124 µM (active).
Regarding `CC=C(C)C(C)=O`, the call in assay [2], in assay [10], in assay [3], in assay [8], in assay [4] and in assay [5] was inactive. In addition, the result in assay [6] and in assay [7] was inactive.
Consider `C1CNCCN1`, for which the result in [2], in assay [10], in assay [3], in assay [8], in [4] and in assay [5] was inactive. The molecule was classed as inactive in assay [6] and in assay [7].
For `C=C(C)C(=O)OCCCCCCCCCCCC`, the call in [2], in [10], in [3], in assay [8], in assay [4] and in assay [5] was inactive. Moreover, the molecule was classed as inactive in assay [6] and in [7].
In the case of `CCC(C)c1ccccc1` (stereo not drawn), the molecule was classed as inactive in [9], in assay [2], in assay [3], in assay [8], in assay [4] and in assay [5]. In addition, the result in [6] and in [7] was inactive.

The values above are taken from PubChem BioAssay (EPA / NIEHS).
